Active and inactive are the calls of the source. Calls follow the shape of the dose curve; as a rule, active = well fitted curve in the direction sought with a large enough effect; inconclusive = small, poorly fitted or top-dose-only effect, or another doubt; inactive = no such curve, though single readings can be large; an effect the other way counts as inactive or inconclusive.
Test system: not listed separately
Assay: Validation qHTS assay for inhibitors of Activation Induced Cytidine Deaminase (AID): UDG Counterscreen signal (AID 1347427)
Conditions: biochemical UDG counterscreen, fluorescence signal; series mostly up to 115 µM
In short: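 Counterscreen read of UDG activity (2 U/mL, 4/3x) in the FRET deamination format with AID (1 uM, 4/3x), DJC20/DJC23 substrates (250 nM, 4x), 4 h at room temperature. NaOH stop, fluorescence at 560 ex/665 em.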
With Cc1nccc2c1[nH]c1ccccc12 the outcome was “inactive”. In the case of O=C(O)CC[N+](=O)[O-], the outcome is reported as “inactive”. With C[C@@H]1O[C@H](C[N+](C)(C)C)C[C@H]1O the outcome was “inactive”. With c1ccc(CCCN2CCN(CCOC(c3ccccc3)c3ccccc3)CC2)cc1 the outcome was “inactive”. With O=C(O)Cc1cnc[nH]1 the outcome was “inactive”. With O=C(N[C@H]1CN2CCC1CC2)c1ccc(Cl)cc1 the outcome was “inactive”. For NC1CCc2cc(O)c(O)cc2C1 (configuration not stated), the outcome was “inactive”. For CC[C@@]1(O)C(=O)OCc2c1cc1n(c2=O)Cc2cc3ccccc3nc2-1, the outcome was “inactive”. In the case of C[C@]12CCC3C(CC[C@H]4C[C@H](O)CC[C@]34C)C1CC[C@@H]2C(=O)CO (some centres not stated), the outcome is reported as “inactive”. With CCCN(CCC)[C@@H]1CCc2ccc(O)cc2C1 the outcome was “inactive”. In the case of CCCN(CCC)C1CCc2ccc(O)cc2C1 (configuration not stated), the outcome is reported as “inactive”. In the case of O=C(O)[C@@H]1CCN1, the outcome is reported as “inactive”. With S=C(NC1CCCCC1)N1CCC(c2cnc[nH]2)CC1 the outcome was “inactive”. For COC(=O)[C@@H](N)CCCN=C(N)N[N+](=O)[O-], the outcome was “inactive”. With NCc1cc(=O)[nH]o1 the outcome was “inactive”. With CC(C)Oc1cccnc1N(C)C1CCN(Cc2ccccc2)CC1 the outcome was “inactive”. With Oc1ccc2c3c1O[C@H]1c4[nH]c5c(c4C[C@@]4(O)[C@@H](C2)N(CC2CC2)CC[C@]314)C[C@@]1(O)[C@H]2Cc3ccc(O)c4c3[C@@]1(CCN2CC1CC1)[C@H]5O4 the outcome was “inactive”. With CC[C@@H](C(N)=O)N1CCCC1=O the outcome was “inactive”. In the case of NCCc1c[nH]c2ccc(O)cc12, the outcome is reported as “inactive”. In the case of CC1=NN=C(c2ccc(N)cc2)c2cc3c(cc2C1)OCO3, the outcome is reported as “inactive”. With CCCCc1ccc(C(=O)O)nc1 the outcome was “inactive”. In the case of CCCN1CCC[C@H](c2cccc(O)c2)C1, the outcome is reported as “inactive”. For Clc1cnc(Oc2ccc(Oc3ncc(Cl)cc3Cl)cc2)c(Cl)c1, the outcome was “inactive”. For NCCc1c[nH]c2ccccc12, the outcome was “inactive”. In the case of C[N+]1(C)C2CCC1CC(OC(=O)C(CO)c1ccccc1)C2 (configuration not stated), the outcome is reported as “inactive”. For CCCN1CCO[C@@H]2c3cc(O)ccc3OC[C@H]21, the outcome was “inactive”.

Biological target: Single-stranded DNA cytosine deaminase (Homo sapiens) (UniProt Q9GZX7)
Sequence (Q9GZX7 whole entry, looked up): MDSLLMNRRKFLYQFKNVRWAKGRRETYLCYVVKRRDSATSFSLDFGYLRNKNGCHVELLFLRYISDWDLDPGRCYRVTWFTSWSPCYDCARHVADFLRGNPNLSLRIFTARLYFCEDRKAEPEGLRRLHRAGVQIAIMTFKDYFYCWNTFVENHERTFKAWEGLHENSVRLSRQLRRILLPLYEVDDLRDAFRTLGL
Assay: Validation qHTS assay for inhibitors of Activation Induced Cytidine Deaminase (AID): AID signal (AID 1347429)
Conditions: Recombinant AID, FRET ssDNA deamination with UDG, fluorescence; series mostly up to 115 µM
In short: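 Fluorescence at 540 nm excitation and 590 nm emission reports ssDNA cytosine deamination by AID, with UDG in the same well. Compound-treated reactions ran 4 hr at room temperature with DJC20/DJC23 substrate, followed by 30 min NaOH treatment.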
With Cc1nccc2c1[nH]c1ccccc12 the outcome was “inactive”. For O=C(O)CC[N+](=O)[O-], the outcome was “inactive”. With C[C@@H]1O[C@H](C[N+](C)(C)C)C[C@H]1O the outcome was “inactive”. In the case of c1ccc(CCCN2CCN(CCOC(c3ccccc3)c3ccccc3)CC2)cc1, the outcome is reported as “inactive”. With O=C(O)Cc1cnc[nH]1 the outcome was “inactive”. With O=C(N[C@H]1CN2CCC1CC2)c1ccc(Cl)cc1 the outcome was “inactive”. In the case of NC1CCc2cc(O)c(O)cc2C1 (configuration not stated), the outcome is reported as “inactive”. With CC[C@@]1(O)C(=O)OCc2c1cc1n(c2=O)Cc2cc3ccccc3nc2-1 the outcome was “inactive”. In the case of C[C@]12CCC3C(CC[C@H]4C[C@H](O)CC[C@]34C)C1CC[C@@H]2C(=O)CO (some centres not stated), the outcome is reported as “inactive”. In the case of CCCN(CCC)[C@@H]1CCc2ccc(O)cc2C1, the outcome is reported as “inactive”. With CCCN(CCC)C1CCc2ccc(O)cc2C1 (configuration not stated) the outcome was “inactive”. With O=C(O)[C@@H]1CCN1 the outcome was “inactive”. In the case of S=C(NC1CCCCC1)N1CCC(c2cnc[nH]2)CC1, the outcome is reported as “inactive”. With COC(=O)[C@@H](N)CCCN=C(N)N[N+](=O)[O-] the outcome was “inactive”. With NCc1cc(=O)[nH]o1 the outcome was “inactive”. In the case of CC(C)Oc1cccnc1N(C)C1CCN(Cc2ccccc2)CC1, the outcome is reported as “inactive”. In the case of Oc1ccc2c3c1O[C@H]1c4[nH]c5c(c4C[C@@]4(O)[C@@H](C2)N(CC2CC2)CC[C@]314)C[C@@]1(O)[C@H]2Cc3ccc(O)c4c3[C@@]1(CCN2CC1CC1)[C@H]5O4, the outcome is reported as “inactive”. For CC[C@@H](C(N)=O)N1CCCC1=O, the outcome was “inactive”. In the case of NCCc1c[nH]c2ccc(O)cc12, the outcome is reported as “inactive”. For CC1=NN=C(c2ccc(N)cc2)c2cc3c(cc2C1)OCO3, the outcome was “inactive”. For CCCCc1ccc(C(=O)O)nc1, the outcome was “inactive”. With CCCN1CCC[C@H](c2cccc(O)c2)C1 the outcome was “inactive”. For Clc1cnc(Oc2ccc(Oc3ncc(Cl)cc3Cl)cc2)c(Cl)c1, the outcome was “inactive”. For NCCc1c[nH]c2ccccc12, the outcome was “inactive”. In the case of C[N+]1(C)C2CCC1CC(OC(=O)C(CO)c1ccccc1)C2 (configuration not stated), the outcome is reported as “inactive”. With CCCN1CCO[C@@H]2c3cc(O)ccc3OC[C@H]21 the outcome was “inactive”.

— PubChem BioAssay (NCATS)
